Screening results: PubChem, National Center for Advancing Translational Sciences (NCATS)
Shown are actives, neighbours in structure and some others; about 1.1% of the full set was active somewhere.
ALOX12 inh: blocks human arachidonate 12S-lipoxygenase; P18054; purified 12hLO, xylenol orange hydroperoxide absorbance; Potency, µM (titrated, usually from 108 µM), actives largely listed as inhibitors; actives 1.1% (n = 580,000); AID 1671190
Target sequence (P18054 whole entry, looked up): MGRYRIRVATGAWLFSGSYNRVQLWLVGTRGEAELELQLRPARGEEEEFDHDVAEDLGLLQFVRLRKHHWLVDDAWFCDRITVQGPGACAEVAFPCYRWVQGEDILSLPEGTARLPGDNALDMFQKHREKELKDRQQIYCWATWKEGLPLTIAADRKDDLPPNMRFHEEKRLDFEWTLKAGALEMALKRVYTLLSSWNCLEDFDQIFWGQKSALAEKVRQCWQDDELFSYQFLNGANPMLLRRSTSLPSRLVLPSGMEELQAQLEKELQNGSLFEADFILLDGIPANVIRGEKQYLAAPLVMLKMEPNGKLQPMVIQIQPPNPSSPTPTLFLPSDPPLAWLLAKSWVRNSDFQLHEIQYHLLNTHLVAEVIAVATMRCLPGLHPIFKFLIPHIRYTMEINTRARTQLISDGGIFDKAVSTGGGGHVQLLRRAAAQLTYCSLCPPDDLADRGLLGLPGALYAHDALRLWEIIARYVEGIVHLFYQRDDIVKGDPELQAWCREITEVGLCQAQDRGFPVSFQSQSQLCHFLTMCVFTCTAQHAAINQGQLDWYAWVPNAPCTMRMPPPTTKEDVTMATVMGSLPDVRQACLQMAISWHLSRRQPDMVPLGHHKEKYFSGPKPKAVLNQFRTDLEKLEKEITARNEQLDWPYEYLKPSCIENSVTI
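Purified human 12hLO at 150 nM in 25 mM Hepes, 0.01% Triton X-100, pH 7.0, preincubated 15 min at room temperature with compound. Reaction started with 40 uM arachidonic acid, 30 min at room temperature. Hydroperoxide measured by Fe-xylenol orange, 573/405 nm absorbance ratio.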
Glioma ERSR ind: inducers of ER stress response in human glioma cells; Potency, µM, hits mostly activators; AID 602332; U87-MG GRP78 promoter luciferase reporter, 16 h; actives 0.02% (n = 420,000); further: series mostly up to about 76 µM; nearly all actives have a fitted effect of over 35% in size
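Stably transfected U87-MG human glioma cells carrying a GRP78-based luminescent sensor were seeded at 1000 cells/well, pin-dosed with compounds and incubated 16 h. Luciferase reagent was then added, and end-point luminescence was read after 10 min at room temperature.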
Anesthetic bind: candidate novel general anesthetic via apoferritin binding; P02791; apoferritin/1-aminoanthracene competitive binding, fluorescence; Potency, µM (series often up to 77.5 µM), most hits filed as inhibitors; actives 0.074% (n = 350,000); further: nearly all actives have a fitted effect of over 20% in size
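Concentration-response curves derived by four-parameter Hill fitting of normalized fluorescence, where compounds displaced 1-AMA from 10 uM horse apoferritin following a brief 10 min room-temperature incubation; propofol titration acted as positive control.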
BCR signal inh: blocks chronic active B-cell receptor signaling. Potency, µM (doses to about 46.1 µM), most hits filed as inhibitors. actives 0.05% (n = 340,000). ABC-DLBCL IkBa-CBG/CBR reporter, luminescence ratio, 4 h; active means well fitted inhibition curve with a large enough effect in the signal ratio, with a control signal flat, not every such curve was filed as active; inconclusive means small, poorly fitted or top-dose-only effect, or effect the other way, or a change in a side signal; the % refers to the signal ratio
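Compounds up to 46 uM were incubated four hours with TMD8 cells whose green CBG68 luciferase is fused to IkappaBalpha; red CBR luminescence normalised the signal, and concentration-effect curves were fitted to fusion, red and ratio data.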
Each line names hits and unclear results; the compound was inactive in the other large screens; ! = repeats disagree. Unless noted, the call rests on the fitted dose curve; in most records, active means well fitted curve in the direction sought with a large enough effect; inconclusive means small, poorly fitted or top-dose-only effect, or another doubt; inactive means no such curve, though single readings can be large; an effect the other way counts as inactive or inconclusive.

C#C[C@H]1CN2CC[C@H]1C[C@@H]2COC(=O)NCCC	ALOX12 inh 8.9µM (no result: Glioma ERSR ind, Anesthetic bind, BCR signal inh)
O=C1CCCCC1CN1CCCCC1 (configuration not stated)	none (no result: Anesthetic bind, BCR signal inh)
COc1ccc(CCN(C)Cc2ccncc2)cc1OC	ALOX12 inh inconclusive
CCC(CO)(C(=O)OC1C[N+]2(C)CCC1CC2)c1ccccc1 (configuration not stated)	ALOX12 inh 45µM
c1ccc(CCNCC2CCCO2)cc1 (configuration not stated)	none (no result: Glioma ERSR ind, Anesthetic bind, BCR signal inh)
C[C@]12CC[C@@H]3c4ccc(OC(=O)N(CCCl)CCCl)cc4CC[C@H]3[C@@H]1CC[C@@H]2OP(=O)(O)O	ALOX12 inh 22µM (no result: Anesthetic bind, BCR signal inh)
O=C1NC(=S)N(c2ccccc2F)C(=O)/C1=C\c1cccs1	ALOX12 inh 32µM
C=CCN(C)C(=O)[C@H]1CN2CCC1C[C@@H]2Cn1cc(-c2ccccc2)nn1 (some centres not stated)	none (no result: Glioma ERSR ind, Anesthetic bind, BCR signal inh)
COc1ccc(CCN(C)Cc2cc(C(C)(C)C)c(O)c(C(C)(C)C)c2)cc1OC	ALOX12 inh 7.9µM (no result: Glioma ERSR ind, Anesthetic bind, BCR signal inh)
Cc1cc(N2CCNC[C@@H]2C)ccc1N1CCN[C@@H](C)C1	ALOX12 inh 45µM (no result: Glioma ERSR ind, Anesthetic bind, BCR signal inh)
O=C1NC(=O)N(c2ccc(Br)cc2)C(=O)/C1=C/c1ccsc1	ALOX12 inh inconclusive, BCR signal inh inconclusive
C[N+](C)(C)CC1CCCCC1=O (configuration not stated)	ALOX12 inh 13µM (no result: Glioma ERSR ind, Anesthetic bind, BCR signal inh)
C[C@@H]1CNCCN1c1ccc(N2CC[C@H](O)C2)c(C#N)c1	none (no result: Glioma ERSR ind, Anesthetic bind, BCR signal inh)
CC(C)(C)CN1CCCC2(CC(c3cccnc3)=NO2)C1 (configuration not stated)	none (no result: Glioma ERSR ind, Anesthetic bind, BCR signal inh)
O=C1NC(=O)N(c2ccccc2)C(=O)/C1=C\C=C\c1ccccc1	ALOX12 inh 25µM, BCR signal inh inconclusive
O=C(Nc1ccc(Br)cc1)c1cc(Br)cc(Br)c1O	ALOX12 inh 40µM (no result: BCR signal inh)
CC(C)(C)c1cc(C=C(C#N)C#N)cc(C(C)(C)C)c1O	ALOX12 inh inconclusive, BCR signal inh inconclusive (no result: Anesthetic bind)
C[N+]12CCC(CC1)C(OC(=O)C(O)(c1ccccc1)c1ccccc1)C2 (configuration not stated)	BCR signal inh inconclusive
Cn1nc(-c2cccs2)cc1[C@H]1CN2CC[C@H]1C[C@@H]2CN	none (no result: Glioma ERSR ind, Anesthetic bind, BCR signal inh)
O=C1NC(=O)N(c2cccc(Br)c2)C(=O)/C1=C/c1ccsc1	ALOX12 inh 45µM
COc1ccc(/C=C/c2cc(C(F)(F)F)[nH]c(=O)n2)cc1OC	ALOX12 inh 8.9µM, BCR signal inh inconclusive
COC(=O)NC(=S)Nc1ccccc1NC(=S)NC(=O)OC	none (no result: BCR signal inh)
CCOc1ccccc1N1C(=O)NC(=O)/C(=C/c2ccc3c4c(cccc24)CC3)C1=O	Glioma ERSR ind inconclusive
O=C(Cc1ccccc1)N1CCN(C2CCCC2)CC1	ALOX12 inh 0.89µM
O=C(O)C1=NOC2CN(Cc3cncs3)CC12 (configuration not stated)	ALOX12 inh 13µM (no result: Glioma ERSR ind, Anesthetic bind, BCR signal inh)
CC(=O)Nc1ccc(S(=O)(=O)NC[C@H]2C[C@@H]3CCN2C[C@@H]3c2cc(-c3ccccc3)nn2C)cc1	none (no result: Glioma ERSR ind, Anesthetic bind, BCR signal inh)
C=CCn1c(O)c(C(C)=Nc2ccc(C(=O)OCC)cc2)c(=O)[nH]c1=O	ALOX12 inh 5.6µM
Cc1ccc(N2C(=O)NC(=O)/C(=C/C=C/c3ccco3)C2=O)cc1	ALOX12 inh inconclusive, BCR signal inh inconclusive
Cc1cc(N2CCNC[C@H]2C)ccc1N1CCN[C@H](C)C1	ALOX12 inh 40µM (no result: Glioma ERSR ind, Anesthetic bind, BCR signal inh)
CC(C)c1ccc(N2C(=O)NC(=O)/C(=C/C=C/c3ccco3)C2=O)cc1	ALOX12 inh 45µM, Glioma ERSR ind inconclusive, BCR signal inh inconclusive
O=C1N(Cc2ccccn2)C[C@H]2CN(Cc3cccnc3)CCN12	none (no result: Glioma ERSR ind, Anesthetic bind, BCR signal inh)
COc1cccc(N2C(=O)NC(=O)/C(=C/c3ccc4c5c(cccc35)CC4)C2=O)c1	ALOX12 inh 40µM, BCR signal inh inconclusive (no result: Glioma ERSR ind)
C[C@]12CC[C@@H]3c4ccc(OC(=O)N(CCCl)CCCl)cc4CC[C@@H]3[C@H]1CC[C@@H]2OP(=O)(O)O	none (no result: ALOX12 inh, Anesthetic bind, BCR signal inh)
Cc1cc2c(C(C)C)c(O)c(O)c(C=O)c2c(O)c1-c1c(C)cc2c(C(C)C)c(O)c(O)c(C=O)c2c1O	ALOX12 inh 1.1µM!, Anesthetic bind inconclusive, BCR signal inh inconclusive
O=c1cc(-c2ccc(O)c(O)c2)oc2cc(O)cc(O)c12	ALOX12 inh 10µM!, Glioma ERSR ind inconclusive, BCR signal inh inconclusive
O=C1NC(=O)N(Cc2ccc(F)cc2)C(=O)/C1=C\C=C\c1ccco1	ALOX12 inh inconclusive, BCR signal inh inconclusive
N#CC(C#N)=Cc1cccn1-c1ccc(Br)cc1	none (no result: Glioma ERSR ind, Anesthetic bind, BCR signal inh)
CC(C)c1ccc(-n2c(O)c(/C=N/NC(=O)c3ccccc3O)c(=O)[nH]c2=S)cc1	ALOX12 inh 40µM, BCR signal inh inconclusive
COc1cccc(C(=O)NC(=S)Nc2ccccc2N2CCCCC2)c1	ALOX12 inh 40µM, Anesthetic bind inconclusive, BCR signal inh inconclusive
COCCN1CCC(N2CCN(C(=O)Cc3c(F)cccc3Cl)CC2)C1=O (configuration not stated)	none (no result: Glioma ERSR ind, Anesthetic bind, BCR signal inh)
CCOc1ccc(/C=C/C2=CC(C)(C)NC(=S)N2)cc1	ALOX12 inh 40µM, BCR signal inh inconclusive
Cc1nn(-c2ncnc3nc[nH]c23)c2c1C(c1ccc(F)c(F)c1)SCC(=O)N2 (configuration not stated)	none (no result: Glioma ERSR ind, Anesthetic bind, BCR signal inh)
O=C(COc1ccccc1)N1CCN(C2CCCC2)CC1	ALOX12 inh inconclusive
CC(C1CC2CCC1C2)n1c(-c2cccs2)n[nH]c1=S (configuration not stated)	ALOX12 inh 45µM, BCR signal inh inconclusive
CC1CCC(NC(=O)c2cn(C)c3ccccc23)CC1 (configuration not stated)	none (no result: Glioma ERSR ind, Anesthetic bind, BCR signal inh)
N#CC(C#N)=Cc1ccc(O)c(O)c1	ALOX12 inh 25µM! (no result: Anesthetic bind)
O=C(O)c1cccc2c1NC(c1cccc([N+](=O)[O-])c1)C1CC(Sc3ccccc3[N+](=O)[O-])C(Cl)C21 (configuration not stated)	ALOX12 inh 8.9µM, BCR signal inh inconclusive
C=C[C@H]1CN2CC[C@H]1C[C@@H]2CNC(=O)Nc1cccc(C#N)c1	none (no result: Glioma ERSR ind, Anesthetic bind, BCR signal inh)
Cc1ccc(N2CCNCC2C)cc1 (configuration not stated)	none (no result: Anesthetic bind, BCR signal inh)
C=C[C@H]1CN2CC[C@H]1C[C@@H]2CNC(=O)COc1ccccc1	none (no result: Glioma ERSR ind, Anesthetic bind, BCR signal inh)
CCN1CCN(C(=O)Cc2ccc(Nc3ncc(F)c(Nc4ccc(C(=O)Nc5ccccc5Cl)cc4)n3)cc2)CC1	ALOX12 inh 3.9µM (no result: Glioma ERSR ind, Anesthetic bind, BCR signal inh)
CCCCN1C(=O)/C(=C/C=C/c2ccco2)C(=O)NC1=S	ALOX12 inh 6.3µM, BCR signal inh inconclusive
